Measurements published in PubChem BioAssay (NCATS).
Several values for one entry are separate records, joined by “and”; a condition that tells them apart may be missing. Equal values may be shown once. Results filed as inconclusive are left out. Entries that show only a call come without a potency. Activity calls are given as the source filed them. Unless noted, calls follow the shape of the dose curve; as a rule, active = well fitted curve in the direction sought with a large enough effect; inconclusive = small, poorly fitted or top-dose-only effect, or another doubt; inactive = no such curve, though single readings can be large; an effect the other way counts as inactive or inconclusive.

Key:
[1] = qHTS assay for small molecule antagonists of retinoid X receptor alpha signaling (AID 588546; active = well fitted inhibition curve with a large enough effect in the signal ratio, with a control signal flat, not every such curve was filed as active; the % refers to the signal ratio;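 also: cells stimulated with 9-cis-retinoic acid as agonist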); conditions: HEK293T RXRa-UAS-bla, beta-lactamase ratio, antagonist mode; measured here: W530 green channel, cytotoxicity proxy
In short: (§1)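 Beta-lactamase reporter inhibition, read as CCF4 fluorescence ratio (ex 405, em 460/530 nm) after 2 h at RT. HEK293T UAS-bla cells, 2500/well, were stimulated with 9-cis-RA at 500 or 100 nM final alongside test compound for 18 h at 37 C.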

[2] = biological target: Retinoic acid receptor RXR-alpha (Homo sapiens) (UniProt P19793); assay: as above; conditions: HEK293T RXRa-UAS-bla, beta-lactamase ratio, antagonist mode
In short: as §1

[3] = biological target: Thyroid hormone receptor beta (Homo sapiens) (UniProt P10828); assay: qHTS assay for small molecule antagonists of thyroid hormone receptor beta signaling (AID 588547; active = well fitted inhibition curve with a large enough effect in the signal ratio, with a control signal flat, not every such curve was filed as active; the % refers to the signal ratio;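 also: cells stimulated with 0.4 nM T3 agonist during compound exposure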); conditions: TR-UAS-bla HEK293, beta-lactamase ratio, antagonist mode, 18 h
In short: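 TR-UAS-bla GripTite HEK293 cells in 2% charcoal/dextran FBS medium; compounds 0.59 nM to 92 uM with T3 at 0.4nM final, 18 h at 37 C. Beta-lactamase read by CCF4 fluorescence (460/530 nm); Hill fits gave IC50 and efficacy.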

[4] = biological target: Voltage-gated inwardly rectifying potassium channel KCNH2 (Homo sapiens) (UniProt Q12809); assay: qHTS Assay for Small Molecule Inhibitors of the Human hERG Channel Activity (AID 588834); conditions: U2OS BacMam hERG, FluxOR thallium flux fluorescence; series mostly up to 46.1 µM;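 also: lower thallium flux fluorescence means stronger hERG block; nearly all actives have a fitted effect of over 50% in size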; also: potency is read from the fitted curve at half-maximal effect
In short: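 Step 1: BacMam hERG transduction of U2OS, 4 hrs RT. Step 2: overnight 37 °C, plate 2000 cells/well, 4 hr. Step 3: FluxOR load, compound 10 min, stimulate, read fluorescence.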

[5] = biological target: Luciferin 4-monooxygenase (Photinus pyralis) (UniProt P08659); assay: Biochemical firefly luciferase enzyme assay for NPC (AID 624030); also: nearly all actives have a fitted effect of over 70% in size; also: potency is read from the fitted curve at half-maximal effect; conditions: purified P. pyralis luciferase, luminescence, 5 min; series mostly up to 58.6 µM
In short: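 Purified P. pyralis luciferase at 10 nM in 50 mM Tris Acetate (final), luminescence read within 5 minutes of enzyme addition to compounds. Activity normalised to PTC124 versus DMSO; concentration-response curves classed by r2, magnitude and activity.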

[6] = S16 Schwann cell viability assay (CellTiter-Glo assay) (AID 624031); conditions: S16 rat Schwann cells viability, 24 h; series mostly up to 57.5 µM;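 also: native untransfected S16 rat Schwann cells; cellular ATP luminescence as a viability measure; nearly all actives have a fitted effect of over 70% in size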
In short: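 Concentration-effect curves come from CellTiter-Glo luminescence of S16 rat Schwann cells after 24 h compound exposure. Each reading was normalized to DMSO wells (0%) and wells without cells, and curves were ranked by r2 and response magnitude.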

[7] = S16 Schwann cell PMP22 intronic element firefly luciferase assay (AID 624032); conditions: S16 rat Schwann cells, PMP22 element FLuc, 24 h; series mostly up to 57.5 µM; also: nearly all actives have a fitted effect of over 30% in size
In short: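 Rat S16 Schwann cells stably carrying firefly luciferase driven by a PMP22 intronic element, in 10% FBS, treated 24 h at 37 C. ONE-Glo luminescence normalized to PTC124 control and DMSO (0%); curves classed by r2, magnitude and activity.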

[8] = S16 Schwann cell PMP22 intronic element beta-lactamase assay (AID 624044; calls by dose curve; also: nearly all actives have a fitted effect of over 15% in size); conditions: S16 rat Schwann cells, PMP22 element beta-lactamase FRET, 24 h; ratio activity, negative = inhibition: at 38.3 µM (top of the series) unless noted
In short: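 Beta-lactamase reporter under a PMP22 intronic regulatory element in stable S16 rat Schwann cells; 24 h compound exposure. 460 nm blue signal normalized between DMSO (0%) and potassium clavulanate, with 535 nm FRET tracking viability; curves classed by r2 and response.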

Thyroid hormone receptor beta (Homo sapiens), sequence (P10828 whole entry, looked up): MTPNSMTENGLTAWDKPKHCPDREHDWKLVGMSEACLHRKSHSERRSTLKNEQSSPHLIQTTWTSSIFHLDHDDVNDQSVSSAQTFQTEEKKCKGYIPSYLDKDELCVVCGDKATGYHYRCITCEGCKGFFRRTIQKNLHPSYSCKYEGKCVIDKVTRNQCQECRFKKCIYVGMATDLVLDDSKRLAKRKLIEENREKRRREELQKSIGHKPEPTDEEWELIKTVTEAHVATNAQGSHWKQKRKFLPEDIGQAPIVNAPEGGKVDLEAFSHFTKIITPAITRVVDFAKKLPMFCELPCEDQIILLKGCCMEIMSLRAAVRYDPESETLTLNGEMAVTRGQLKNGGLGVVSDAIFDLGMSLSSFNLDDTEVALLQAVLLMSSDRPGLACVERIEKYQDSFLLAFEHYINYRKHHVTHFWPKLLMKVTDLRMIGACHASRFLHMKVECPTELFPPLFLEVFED
Retinoic acid receptor RXR-alpha (Homo sapiens), sequence (P19793 whole entry, looked up): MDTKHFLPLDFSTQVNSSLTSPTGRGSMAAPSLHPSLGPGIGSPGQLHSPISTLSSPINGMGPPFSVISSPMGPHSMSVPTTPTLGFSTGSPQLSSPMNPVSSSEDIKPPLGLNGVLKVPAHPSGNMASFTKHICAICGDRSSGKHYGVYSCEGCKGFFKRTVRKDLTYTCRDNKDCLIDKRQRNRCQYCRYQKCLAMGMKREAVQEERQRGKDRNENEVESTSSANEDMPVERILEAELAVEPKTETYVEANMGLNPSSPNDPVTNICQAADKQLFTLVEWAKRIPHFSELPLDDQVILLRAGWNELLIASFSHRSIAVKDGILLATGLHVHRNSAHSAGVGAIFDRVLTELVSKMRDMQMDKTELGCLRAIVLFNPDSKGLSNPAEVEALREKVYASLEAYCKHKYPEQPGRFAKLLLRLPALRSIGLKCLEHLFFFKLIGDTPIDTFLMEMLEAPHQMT
Voltage-gated inwardly rectifying potassium channel KCNH2 (Homo sapiens), sequence (Q12809 whole entry, looked up): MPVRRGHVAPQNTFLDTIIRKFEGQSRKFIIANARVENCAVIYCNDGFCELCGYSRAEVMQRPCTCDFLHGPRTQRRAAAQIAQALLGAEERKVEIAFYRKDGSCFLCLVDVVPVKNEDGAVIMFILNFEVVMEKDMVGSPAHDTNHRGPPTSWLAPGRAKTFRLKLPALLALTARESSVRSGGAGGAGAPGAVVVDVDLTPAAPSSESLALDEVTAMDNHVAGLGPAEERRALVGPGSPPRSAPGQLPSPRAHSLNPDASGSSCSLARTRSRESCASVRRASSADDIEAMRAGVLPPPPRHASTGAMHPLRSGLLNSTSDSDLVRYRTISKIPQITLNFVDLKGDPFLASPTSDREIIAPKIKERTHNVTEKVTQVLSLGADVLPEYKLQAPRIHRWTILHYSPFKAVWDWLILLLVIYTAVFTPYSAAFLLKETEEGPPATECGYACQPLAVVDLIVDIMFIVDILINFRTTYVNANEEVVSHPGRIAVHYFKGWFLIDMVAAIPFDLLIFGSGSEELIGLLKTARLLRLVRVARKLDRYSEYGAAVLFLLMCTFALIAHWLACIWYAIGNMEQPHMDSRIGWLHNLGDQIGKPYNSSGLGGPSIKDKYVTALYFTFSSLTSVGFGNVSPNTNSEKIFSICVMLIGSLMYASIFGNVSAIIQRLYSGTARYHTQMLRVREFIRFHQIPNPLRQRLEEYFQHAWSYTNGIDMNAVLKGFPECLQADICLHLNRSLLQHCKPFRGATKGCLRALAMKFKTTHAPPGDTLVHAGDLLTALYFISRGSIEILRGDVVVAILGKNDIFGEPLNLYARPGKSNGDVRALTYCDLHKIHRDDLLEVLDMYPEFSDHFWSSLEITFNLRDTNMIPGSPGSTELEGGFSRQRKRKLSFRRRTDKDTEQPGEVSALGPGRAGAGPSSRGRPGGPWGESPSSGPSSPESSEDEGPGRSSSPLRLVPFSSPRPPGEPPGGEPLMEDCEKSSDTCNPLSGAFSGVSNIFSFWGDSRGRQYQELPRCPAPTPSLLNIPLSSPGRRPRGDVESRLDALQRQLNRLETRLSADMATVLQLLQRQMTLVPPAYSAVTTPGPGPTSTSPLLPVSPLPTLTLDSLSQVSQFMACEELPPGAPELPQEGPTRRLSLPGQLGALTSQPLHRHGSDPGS
Luciferin 4-monooxygenase (Photinus pyralis), sequence (P08659 whole entry, looked up): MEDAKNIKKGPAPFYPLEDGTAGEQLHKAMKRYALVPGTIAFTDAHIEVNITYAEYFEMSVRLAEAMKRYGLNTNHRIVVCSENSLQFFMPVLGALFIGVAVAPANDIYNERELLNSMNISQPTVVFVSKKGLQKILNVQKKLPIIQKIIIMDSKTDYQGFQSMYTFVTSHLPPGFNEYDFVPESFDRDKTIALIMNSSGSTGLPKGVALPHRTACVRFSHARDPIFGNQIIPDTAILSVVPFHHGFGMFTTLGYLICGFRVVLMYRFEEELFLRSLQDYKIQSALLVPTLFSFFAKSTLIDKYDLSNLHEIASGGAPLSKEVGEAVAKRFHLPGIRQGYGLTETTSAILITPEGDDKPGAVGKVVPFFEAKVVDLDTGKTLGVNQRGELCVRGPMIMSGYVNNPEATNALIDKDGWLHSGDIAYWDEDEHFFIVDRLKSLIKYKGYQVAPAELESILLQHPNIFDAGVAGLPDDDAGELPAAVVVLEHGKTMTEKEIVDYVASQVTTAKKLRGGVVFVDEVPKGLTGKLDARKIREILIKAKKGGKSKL

With `CCCCO` the max response [1] was 1.36% and -14.8%, the max response [2] was 4.41% (inactive) and -4.75% (inactive) and the activity change % (negative = inhibition) [3] was 5.68% (inactive) and 1.89% (inactive). For the same compound, the Potency [4] was “inactive”, the Potency [5] was “inactive” and the Potency [6] was “inactive”. For the same compound, the Potency [7] was “inactive” and the ratio activity, negative = inhibition [8] was 1.65% (inactive).
With `CCCCCCCCCCCCCCCCCC(=O)OC[C@@H](O)[C@H]1OC[C@H](O)[C@H]1O` the max response [1] was -3.05%, the max response [2] was -7.79% (inactive) and the activity change % (negative = inhibition) [3] was 11.4% (inactive). The Potency [4] was “inactive”, the Potency [5] was “inactive” and the Potency [6] was “inactive”. The ratio activity, negative = inhibition [8] was 1.3% (inactive).
With `ClC(Cl)Cl` the max response [1] was -1.18%, the max response [2] was 6.91% (inactive) and the activity change % (negative = inhibition) [3] was -7.48% (inactive). For the same compound, the Potency [4] was “inactive”, the Potency [6] was “inactive” and the Potency [7] was “inactive”. The ratio activity, negative = inhibition [8] was 4.84% (inactive).
In the case of `Cc1ccc(S(=O)(=O)NCl)cc1`, the max response [1] is reported as -12.9%, the max response [2] is reported as 17.1% (inactive) and the activity change % (negative = inhibition) [3] is reported as 3.3% (inactive). The Potency [4] was “inactive”, the Potency [5] was “inactive” and the Potency [6] was “inactive”. The Potency [7] was “inactive”.
In the case of `C=C1CC[C@H](O)C/C1=C\C=C1/CCC[C@]2(C)[C@@H]([C@H](C)CCCC(C)C)CC[C@@H]12`, the Potency [4] is reported as “inactive”.
With `CCCCC(O)c1ccccc1` (configuration not stated) the Potency [4] was “inactive”.
In the case of `CC(=C\c1ccccc1)/C=C1/SC(=S)N(CC(=O)O)C1=O`, the Potency [4] is reported as “inactive”.
With `CO[C@H]1C[C@H](O[C@@H]2/C(C)=C/C[C@@H]3C[C@@H](C[C@]4(CC[C@H](C)[C@@H](C5CCCCC5)O4)O3)OC(=O)[C@@H]3C=C(C)/C(=N/O)[C@H]4OC/C(=C\C=C\[C@@H]2C)[C@]43O)O[C@@H](C)[C@@H]1O` the Potency [4] was “inactive”.
For `CN(C)CCC(O)(c1ccccc1)c1ccccc1Cl` (configuration not stated), the Potency [4] was 3.16 µM (active).
With `CN[C@@H]1[C@@H](O)[C@@H](O[C@@H]2[C@@H](O)[C@H](OC3OC(CN)=CCC3N)[C@@H](N)C[C@H]2N)OC[C@]1(C)O` (some centres not stated) the Potency [4] was “inactive”.
For `NCCN`, the max response [1] was -1.66%, the max response [2] was -7.75% (inactive) and the Potency [5] was “inactive”. For the same compound, the Potency [6] was “inactive” and the ratio activity, negative = inhibition [8] was -0.354% (inactive).
With `CC(C)(CO)[C@@H](O)C(=O)NCCCC(=O)O` the Potency [4] was “inactive”.
For `CCN1C(=O)NC(c2ccccc2)C1=O` (configuration not stated), the Potency [4] was “inactive”.
In the case of `CN[C@@H]1[C@H](O[C@H]2[C@H](O[C@H]3[C@H](O)[C@@H](O)[C@H](N=C(N)N)[C@@H](O)[C@@H]3N=C(N)N)O[C@@H](C)[C@]2(O)CO)O[C@@H](CO)[C@H](O)[C@H]1O`, the Potency [4] is reported as “inactive”.
With `CC/C=C\C/C=C\C/C=C\CCCCCCCC(=O)O` the max response [1] was 8.56%, the max response [2] was -8.86% (inactive) and the Potency [4] was “inactive”. The Potency [5] was “inactive”, the Potency [6] was “inactive” and the Potency [7] was “inactive”. For the same compound, the ratio activity, negative = inhibition [8] was 3.48% (inactive).
In the case of `CC[C@H](C)[C@@H]1NC(=O)[C@H](Cc2ccc(O)cc2)NC(=O)[C@@H](N)CSSC[C@@H](C(=O)N2CCC[C@H]2C(=O)N[C@@H](CC(C)C)C(=O)NCC(N)=O)NC(=O)[C@H](CC(N)=O)NC(=O)[C@H](CCC(N)=O)NC1=O`, the Potency [4] is reported as “inactive”.
For `C=CC(C)(O)CC/C=C(\C)CCC=C(C)C` (configuration not stated), the max response [1] was -3.85%, the max response [2] was 13.1% (inactive) and the Potency [4] was “inactive”. For the same compound, the Potency [5] was “inactive”, the Potency [6] was “inactive” and the Potency [7] was “inactive”.
In the case of `C[C@H]1[C@@H](OC(=O)CCC(=O)O)O[C@@H]2OC3(C)CC[C@H]4[C@H](C)CC[C@@H]1[C@@]24OO3`, the Potency [4] is reported as “inactive”.
In the case of `C=C1[C@@H]2CC[C@@H](C2)C1(C)C`, the Potency [4] is reported as “inactive”.
In the case of `O=C1NC(=O)[C@H]2[C@@H]1[C@@H]1C=C[C@H]2C1`, the Potency [4] is reported as “inactive”.
In the case of `C=O`, the Potency [4] is reported as “inactive”.
In the case of `CC[C@H]1NC(=O)[C@@H](NC(=O)c2ncccc2O)[C@@H](C)OC(=O)[C@H](c2ccccc2)NC(=O)[C@@H]2CC(=O)CCN2C(=O)[C@H](Cc2ccccc2)N(C)C(=O)[C@@H]2CCCN2C1=O`, the Potency [4] is reported as “inactive”.
In the case of `CC(C)(C)CC(C)(C)c1ccc(OCCO)cc1`, the max response [1] is reported as 6.21%, the max response [2] is reported as -7.14% (inactive) and the Potency [4] is reported as “inactive”. The Potency [5] was “inactive”, the Potency [6] was “inactive” and the ratio activity, negative = inhibition [8] was -12.4% (inactive).
With `C[C@@H]1NC(=O)[C@@H](N)CNC(=O)[C@H](C2CCNC(N)=N2)NC(=O)/C(=C/NC(N)=O)NC(=O)[C@H](CNC(=O)C[C@@H](N)CCCN)NC1=O` (some centres not stated) the Potency [4] was “inactive”.
In the case of `CO/N=C(\C(=O)N[C@@H]1C(=O)N2C(C(=O)O)=C(CSc3nc(C)c(CC(=O)O)s3)CS[C@H]12)c1csc(N)n1`, the Potency [4] is reported as “inactive”.
For `COC(=O)[C@H]1[C@H]2C[C@@H]3c4[nH]c5cc(OC)ccc5c4CCN3C[C@H]2C[C@H](OC)[C@@H]1OC`, the Potency [4] was 4.47 µM (active).
For `NC(=O)c1cc[n+](CC2=C(C(=O)O)N3C(=O)[C@@H](NC(=O)C(c4ccccc4)S(=O)(=O)[O-])[C@H]3SC2)cc1` (some centres not stated), the Potency [4] was “inactive”.
For `Cc1c(N)nc([C@H](CC(N)=O)NC[C@H](N)C(N)=O)nc1C(=O)N[C@H](C(=O)N[C@H](C)[C@@H](O)[C@H](C)C(=O)N[C@H](C(=O)NCCc1nc(-c2nc(C(=O)NCCCCN=C(N)N)cs2)cs1)[C@@H](C)O)[C@@H](O[C@@H]1O[C@@H](CO)[C@@H](O)[C@H](O)[C@@H]1O[C@H]1O[C@H](CO)[C@@H](O)[C@H](OC(N)=O)[C@@H]1O)c1cnc[nH]1`, the Potency [4] was “inactive”.
In the case of `CCCCCCCCCc1ccc(OCCOCCO)cc1`, the Potency [4] is reported as 14.1 µM (active).
With `CCOC(=O)Oc1c(OC)cc(C(=O)O[C@@H]2C[C@@H]3CN4CCc5c([nH]c6cc(OC)ccc56)[C@H]4C[C@@H]3[C@H](C(=O)OC)[C@H]2OC)cc1OC` the Potency [4] was 2.24 µM (active).
With `Nc1ccc(N=Nc2ccccc2)c(N)n1` the max response [1] was -12.2%, the max response [2] was -21% (inactive) and the Potency [4] was “inactive”. For the same compound, the Potency [5] was 10.2 µM (active), the Potency [7] was “inactive” and the ratio activity, negative = inhibition [8] was 0.697% (inactive).
In the case of `CCOC(C)OCC`, the max response [1] is reported as -5.73%, the max response [2] is reported as -3.17% (inactive) and the Potency [4] is reported as “inactive”. The Potency [5] was “inactive”, the Potency [6] was “inactive” and the Potency [7] was “inactive”.
In the case of `C=C(C)C1CC=C(C)CC1` (configuration not stated), the max response [1] is reported as 0.388% and 6.57%, the max response [2] is reported as 2.38% (inactive) and 15.2% (inactive) and the Potency [5] is reported as “inactive”. For the same compound, the Potency [6] was “inactive”, the Potency [7] was “inactive” and the ratio activity, negative = inhibition [8] was -0.885% (inactive).
For `CCCCC`, the max response [1] was -4.57%, the max response [2] was 3.28% (inactive) and the Potency [5] was “inactive”. The Potency [6] was “inactive” and the ratio activity, negative = inhibition [8] was 1.47% (inactive).
For `C[N@+]12CCCC[C@@H]1CCC(=C(c1cccs1)c1cccs1)C2`, the Potency [4] was 2.24 µM (active).
With `C[S+](C)CCC(N)C(=O)O` (configuration not stated) the Potency [4] was “inactive”.
In the case of `CC(C)CCC[C@@H](C)[C@H]1CC(=O)C2=C3CC[C@H]4C[C@@H](O)CC[C@]4(C)[C@H]3CC[C@@]21C`, the Potency [4] is reported as “inactive”.
With `CCCCCCCCCCCCCCCCCCOCC(COP(=O)([O-])OCC[N+](C)(C)C)OC` (configuration not stated) the Potency [4] was “inactive”.
In the case of `CCCCCCCCCCCCCCCC(=O)OC[C@@H](O)[C@H]1OC[C@H](O)[C@H]1O`, the Potency [4] is reported as “inactive”.
With `CCN1\C(=C/C=C/C=C/c2sc3ccccc3[n+]2CC)Sc2ccccc21` the Potency [4] was 11.2 µM (active).
With `O=C[C@H](O)[C@@H](O)[C@@H](O)[C@H](O)CO` the Potency [4] was “inactive”.
With `COc1cc2c(cc1OC)[C@@H](c1ccccc1)CN(C)CC2` the Potency [4] was “inactive”.
For `CCCCCCCCCCCCCCCC(=O)OC[C@H](COP(=O)([O-])OCC[N+](C)(C)C)OC(=O)CCCCCCCCCCCCCCC`, the Potency [4] was “inactive”.
